Pol eta inh-1 – blocks human DNA polymerase eta activity | Potency, µM (doses to about 114 µM), actives largely listed as inhibitors | hit rate 1.2% among 390,000 | Q9Y253 | recombinant Pol eta, fluorescent DNA replication assay
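Pol eta (10 nM) was preincubated with compounds for 15 min at room temperature, after which fluorescent replication substrate (50 nM final) was added to start the reaction. Fluorescence was read kinetically at 0 and 10 min.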
FEN1 inh – human FEN1 inhibition; Potency, µM (top dose mostly 114 µM), actives largely listed as inhibitors; hit rate 0.35% among 390,000; Recombinant FEN1 flap cleavage, fluorescence, 15 min; P39748; also: nearly all actives have a fitted effect of over 65% in size
Target sequence (P39748 whole entry, looked up): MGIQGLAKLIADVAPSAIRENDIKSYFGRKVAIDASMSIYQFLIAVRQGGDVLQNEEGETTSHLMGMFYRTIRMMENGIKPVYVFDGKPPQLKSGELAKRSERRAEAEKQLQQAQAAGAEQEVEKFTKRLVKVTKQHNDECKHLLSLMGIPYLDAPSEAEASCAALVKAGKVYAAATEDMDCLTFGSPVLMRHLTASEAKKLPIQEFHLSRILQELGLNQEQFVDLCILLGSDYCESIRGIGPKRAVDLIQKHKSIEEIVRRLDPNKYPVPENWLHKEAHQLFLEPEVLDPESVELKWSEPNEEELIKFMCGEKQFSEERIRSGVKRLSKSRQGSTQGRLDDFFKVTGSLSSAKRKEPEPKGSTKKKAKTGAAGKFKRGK
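Compounds are tested as a concentration series against 10 nM FEN1; after a 15 min room-temperature preincubation, 50 nM substrate starts cleavage, with plate reads at 0 and 15 min. Normalized responses are fitted by a Hill equation.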
TDP1 inh – TDP1 (human) enzyme inhibition; Potency, µM (doses to about 130 µM), actives largely listed as inhibitors; Q9NUW8; recombinant TDP1, AlphaScreen DNA substrate cleavage; AID 485290; hit rate 0.28% among 350,000; also: nearly all actives have a fitted effect of over 40% in size
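Enzyme-compound mixtures sat 15 min at room temperature, followed by a 5 min reaction with 15 nM final substrate and 10 min with AlphaScreen beads. Recombinant human Tdp1 was used at 1 nM final.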
Pol iota inh – blocks human DNA polymerase iota activity; Q9UNA4; Pol iota fluorescent replication assay, 10 min; Potency, µM (doses to about 115 µM), hits mostly inhibitors; hit rate 1% among 390,000
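Pol iota at 10 nM preincubated 15 min with compounds at room temperature; reaction started with fluorescent substrate, 50 nM final. Fluorescence read kinetically at 0 and 10 min; buffer-only wells as negative control.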
Pol kappa inh-1 – blocks human DNA polymerase kappa activity; Q9UBT6; purified Pol kappa, fluorescent DNA synthesis assay, 10 min; Potency, µM (series often up to 107 µM), actives largely listed as inhibitors; hit rate 0.53% among 400,000; AID 588579
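Pol kappa 10 nM + cpd, 15 min RT; start w/ substrate 50 nM final; fluorescence kinetic read, 0 and 10 min. Neg ctrl: buffer, no enzyme.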
Pol beta inh-1 – DNA polymerase beta (human) inhibition. P06746. AID 485314. Potency, µM (doses to about 114 µM), usual class: inhibitors. Pol beta primer extension/strand displacement, fluorescence kinetic. hit rate 1.3% among 340,000
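Pol beta (10 nM) and compounds were preincubated 15 min at room temperature, then 50 nM substrate (final) started primer extension/strand displacement. Reads were taken at 0 and 10 min; concentration-response data were fitted to a four-parameter Hill equation.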
Pol beta inh-2 – Validate hits inhibiting human DNA polymerase beta | Pol beta primer extension/strand displacement, fluorescence kinetic | Potency, µM, most hits filed as inhibitors | AID 540280 | shares compounds with Pol beta inh-1 | hit rate 87% among 250; calls by dose curve
Klenow counter – Klenow polymerase inhibition, pol beta selectivity check; activity change, negative = inhibition, % at 57.1 µM; Klenow exo- polymerase counter-screen, fluorescent DNA substrate; shares compounds with Pol beta inh-1; 250 tested, under 10 active
HIV RT inh – inhibits HIV-1 reverse transcriptase in counter-screen | 250 tested, under 10 active | activity % (negative = inhibition, positive = activation), % at 57.1 µM | shares compounds with Pol beta inh-1 | AID 540301 | HIV-1 RT polymerase activity, counter-screen
POLB inh gel – validation of human DNA polymerase beta inhibitors | shares compounds with Pol beta inh-1 | radiolabeled primer extension gel assay, phosphorimager | inhibition, % at 10 µM | hit rate 91% among 110;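 active = inhibition at 10 µM of 30% or more; inconclusive = no clear call, values can overlap the other calls; inactive = inhibition at 10 µM under 30%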
POLI cherry-pick – Inhibitors of human DNA polymerase iota, confirmation; shares compounds with Pol kappa inh-1; hit rate 77% among 1,500; Potency, µM, usual class: inhibitors; Pol iota primer extension, TAMRA/BHQ fluorescence
Pol kappa inh-2 – Pol kappa (human) inhibition, cherry-pick confirmation | Potency, µM, most hits filed as inhibitors | purified Pol-kappa, fluorescent strand-displacement substrate | shares compounds with Pol eta inh-1 | hit rate 76% among 920
Pol eta inh-2 – Pol eta (human) inhibition, cherry-pick confirmation; shares compounds with Pol eta inh-1; Pol eta primer extension, TAMRA/BHQ fluorescence, 10 min; Potency, µM, actives largely listed as inhibitors; hit rate 64% among 2,600
Hits are given with their value; i = inactive; ? = inconclusive; nt = no result given. Rows were chosen to be rich in hits. Some 2.4% of all compounds tested hit in one or more screens of this group. Unless noted, calls follow the shape of the dose curve; as a rule, active = well fitted curve in the direction sought with a large enough effect; inconclusive = small, poorly fitted or top-dose-only effect, or another doubt; inactive = no such curve, though single readings can be large; an effect the other way counts as inactive or inconclusive.

SMILES | Pol eta inh-1 | FEN1 inh | TDP1 inh | Pol iota inh | Pol kappa inh-1 | Pol beta inh-1 | Pol beta inh-2 | Klenow counter | HIV RT inh | POLI cherry-pick | Pol eta inh-2 | others
CC1=CC23C(=O)C(C=C(CO)[C@@H](O)[C@]2(O)[C@H]1O)[C@H]1[C@@H](C[C@H]3C)C1(C)C (stereo not given in full) | nt | nt | i | nt | i | nt | nt | nt | nt | nt | nt
Cc1ccccc1OCC(=O)Nc1nnc(S(=O)(=O)N(C)c2ccccc2)s1 | i | i | i | i | i | i | nt | nt | nt | nt | nt
ICC[n+]1csc2ccccc21 | nt | i | nt | i | i | nt | nt | nt | nt | nt | nt
Cn1cc(-c2nc3cnc(N4CCNCC4)nc3n(C3CC3)c2=O)c2ccccc21 | nt | nt | nt | nt | i | nt | nt | nt | nt | nt | nt
CC(=O)N1CCc2cc(CNS(=O)(=O)c3cccs3)ccc21 | i | i | i | i | i | i | nt | nt | nt | nt | nt
COc1ccc(-c2nnc(Nc3ccc(S(=O)(=O)Nc4nccs4)cc3)c3ccccc23)cc1 | 32µM | ? | nt | 20µM | 50µM | 1.8µM | 7.9 | i | i | ? | 43 | Pol kappa inh-2=34
CC1CCN(CCCNC(=O)c2cc3c(s2)-c2ccccc2OC3)CC1 | i | i | i | i | i | i | nt | nt | nt | nt | nt
COC(=O)c1cc(=O)n2c(-c3ccccc3)csc2n1 | i | ? | i | i | i | i | nt | nt | nt | nt | nt
COc1cc(/C=C(/C#N)c2nc3ccccc3[nH]2)ccc1Oc1ncccc1[N+](=O)[O-] | ? | i | i | ? | i | 13µM | 13 | i | i | ? | nt
CC1CCC2(CC1)NC(=O)N(CC(=O)Nc1sc3c(c1C(N)=O)CCC3)C2=O (stereo not given) | 18µM | i | ? | 11µM | ? | 5µM | 20 | i | ? | 38 | 19 | POLB inh gel=100
Cc1ccc(/C=C/C(=O)N2CCc3ccccc32)o1 | 8.9µM | i | ? | 35µM | ? | 13µM | 18 | i | i | 67 | 67
CCCSc1nnc(NC(=O)c2sc3nc(-c4cccs4)ccc3c2N)s1 | 79µM | ? | i | ? | i | 18µM | 13 | i | i | ? | 60 | Pol kappa inh-2=19
O=C(CSc1ccccn1)Nc1ccc2c(c1)C(=O)c1ccccc1C2=O | ? | ? | 22µM | i | i | 8.9µM | 11 | i | i | 53 | 60 | Pol kappa inh-2=60
N#Cc1nc(NCC2CC2)nc(Nc2ccccc2)n1 | nt | nt | i | nt | nt | nt | nt | nt | nt | nt | nt
O=C(c1ccc(=O)oc1)N1CCCc2ccccc21 | 3.5µM | 56µM | 18µM | 13µM | 20µM | i | nt | nt | nt | 42 | 30
O=C(Nc1nnc(C2CCCCC2)s1)C1CC(=O)N(c2ccccc2)C1 (stereo not given) | i | i | i | i | i | i | nt | nt | nt | nt | nt
CCCc1cc(=O)oc2cc(C)c(CN3CCCC3)c(O)c12 | 22µM | 50µM | nt | 5µM | 20µM | 6.3µM | 25 | i | i | nt | 67 | POLB inh gel=i
